# Source: publication PMC7819943, “Rice protein-binding microarrays: a tool to detect cis-acting elements near promoter regions in rice”
# Over roughly 39,000 sequences, “fluorescence intensity (a.u.)” has its median near 4,300; the highest 2% begin near 39,000. This excerpt belongs to a sample that is enriched for the highest values.
# Target: T1, OsSMF1 (Oryza sativa, UniProt Q6ZLB0 1-436)
# T1 sequence: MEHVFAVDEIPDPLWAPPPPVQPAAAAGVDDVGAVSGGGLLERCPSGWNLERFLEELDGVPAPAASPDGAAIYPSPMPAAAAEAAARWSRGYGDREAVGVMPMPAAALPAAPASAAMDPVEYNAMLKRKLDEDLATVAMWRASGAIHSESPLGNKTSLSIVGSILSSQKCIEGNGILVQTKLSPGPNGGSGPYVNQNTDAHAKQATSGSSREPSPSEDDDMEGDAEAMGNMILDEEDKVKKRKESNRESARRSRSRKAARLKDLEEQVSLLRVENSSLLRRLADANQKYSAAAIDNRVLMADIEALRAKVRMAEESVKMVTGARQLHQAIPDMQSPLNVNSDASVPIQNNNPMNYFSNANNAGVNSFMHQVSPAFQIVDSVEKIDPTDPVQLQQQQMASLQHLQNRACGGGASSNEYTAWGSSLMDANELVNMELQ
# Test: protein-binding microarray (RPBM); PBS, 2% BSA, 51.3 ng/ul salmon testes DNA, 50 uM zinc acetate, 200 nM TF, 25 C, 1 h; high values mean tight binding
# Conditions: protein: recombinant; tags: N-terminal polyhistidine and DsRed monomer fusion (pET32a); chain copies: 2; label: CyDye5-dUTP incorporated in the synthesized complementary strand; 3' TTTTT single-stranded linker to array surface; dsDNA, one strand shown
# In short: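 Per-feature fluorescence intensity (arbitrary units), read on an Axon 4000B scanner, is the binding signal. Transcription factors carrying an N-terminal polyhistidine tag and DsRed fusion were expressed in E. coli BL21-CodonPlus and purified on Ni–NTA. A custom Agilent array, made double-stranded by primer extension with Cy5-dUTP and blocked with 2% BSA, was incubated with 200 nM protein in PBS, 2% BSA, salmon testes DNA and 50 µM zinc acetate at 25 °C for 1 h and then washed.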
row,Sequence,binding signal
1,GAGCTTCTGACTCATCTTTACTAGGAAGGGTCTTTTCAAGCGGAGTCACCTAGTGCAG,39100 fluorescence intensity (a.u.)
2,TTTCTTAACTCGACACGCAATGTATTGTTATTTACGATTCCGGAGTCACCTAGTGCAG,3740 fluorescence intensity (a.u.)
3,GCGGAGGTCGACCTTGGCGAGGTCGTCCACGTCCGGGTGCCGGAGTCACCTAGTGCAG,3340 fluorescence intensity (a.u.)
4,CCACATGTCAGGATGCCACGTCATCTCTCTTTCCCCTCTTCGGAGTCACCTAGTGCAG,33600 fluorescence intensity (a.u.)
5,CCACGTGTCAGCATTGCCACATCAGCTTCCTCTCTCTTTTCGGAGTCACCTAGTGCAG,24100 fluorescence intensity (a.u.)
6,TTCCGGCATGCTCAACAATTGGTCCAGGTGTTTGTTCCAGCGGAGTCACCTAGTGCAG,42200 fluorescence intensity (a.u.)
7,CTTGTCGCATCTGAACGTGTCGAGTCACACCTGTGTGTTACGGAGTCACCTAGTGCAG,8330 fluorescence intensity (a.u.)
8,CATCGGACGGCCCATGTAGCCCAACTCCTCCGCTGCCACGCGGAGTCACCTAGTGCAG,3410 fluorescence intensity (a.u.)
9,TTCATGCGCCCACATGACGTAGTGAATTAGTGGACTATGTCGGAGTCACCTAGTGCAG,4570 fluorescence intensity (a.u.)
10,AGAGGTTCAAACTGTATATGTTCTAGACCATTCACAAGCTCGGAGTCACCTAGTGCAG,64100 fluorescence intensity (a.u.)
11,TGACTCAGTATCGATCTGACGTGGCGCTTACGTGGCAATTCGGAGTCACCTAGTGCAG,48000 fluorescence intensity (a.u.)
12,CCGCTCCGCCTACTCTGGCCACGCGCTGACGCCGCGTCCCCGGAGTCACCTAGTGCAG,7060 fluorescence intensity (a.u.)
13,ACAAACGAACAAGACATGAAGCCGATGAGTCCAGCAGAGCCGGAGTCACCTAGTGCAG,3170 fluorescence intensity (a.u.)
14,AGAGCAGATCCCCTGTCACGCCGACGCCGCCGCCGCCACCCGGAGTCACCTAGTGCAG,5410 fluorescence intensity (a.u.)
15,CTAGAAGTTACCAAGGTACCAGAGCAGACACCTAAGCAGCCGGAGTCACCTAGTGCAG,3370 fluorescence intensity (a.u.)
16,CCTCCGACATCTCCAGCCAATTCCAGCTCAGCTCTCGCCGCGGAGTCACCTAGTGCAG,4150 fluorescence intensity (a.u.)
17,CGTGTCATTGTCCAAAATGTCAAAGAAATATGGAACCGGACGGAGTCACCTAGTGCAG,15200 fluorescence intensity (a.u.)
18,CTTCAGTCCTCGGCCCATTCTCCCTTCCTTTCAGCTGGCTCGGAGTCACCTAGTGCAG,45600 fluorescence intensity (a.u.)
19,ATGAATGACCCTGCGACAACAAACCACATCATATCATGCGCGGAGTCACCTAGTGCAG,3740 fluorescence intensity (a.u.)
20,ACACTGCCACGTCAGCGCCACGTTAGCAAAACCGTCCTCCCGGAGTCACCTAGTGCAG,35500 fluorescence intensity (a.u.)
21,GGCAGGCTTGCACACAGGTGCAAAGATACGTGTGGCAGACCGGAGTCACCTAGTGCAG,3240 fluorescence intensity (a.u.)
22,ACCGACGCGGACAGCCACAGTCCAGTCACACACCACACCACGGAGTCACCTAGTGCAG,5320 fluorescence intensity (a.u.)

row,Sequence,binding signal
1,GGTAATAGTGTCAACATATTGCATTAAGATGATTGCAGTGCGGAGTCACCTAGTGCAG,24300 fluorescence intensity (a.u.)
2,GGGATGTCACACCGTCGAAGGCGTCCAGCTGTCAACATATCGGAGTCACCTAGTGCAG,4720 fluorescence intensity (a.u.)
3,GTTCCACATGTCATCCTCTCCCTTTCTTCTTCCTCCCCTCCGGAGTCACCTAGTGCAG,3930 fluorescence intensity (a.u.)
4,ATGTCTCGTTATCTCCTAAACATGTCATTACACTGGAAACCGGAGTCACCTAGTGCAG,3240 fluorescence intensity (a.u.)
5,GTGCCTGCTCGATCGAGTCGTGGCGGCGGCGGAGTCAACTCGGAGTCACCTAGTGCAG,3370 fluorescence intensity (a.u.)
6,CTCCCGCCGTGGCACGCGCGACGTGCCGCGTGCGCACAGGCGGAGTCACCTAGTGCAG,46800 fluorescence intensity (a.u.)
7,ATGTCAGGATGCCACGTCACACCCTTTCTTTCCCCTCCTCCGGAGTCACCTAGTGCAG,45200 fluorescence intensity (a.u.)
8,TTGGCGTGTGTGCAGCATTTGCGGCGGCGGCTGAGAAAGACGGAGTCACCTAGTGCAG,31100 fluorescence intensity (a.u.)
9,CGCCCACCTATCTTACCACTGACACATTGGCCCCACCACCCGGAGTCACCTAGTGCAG,4120 fluorescence intensity (a.u.)
10,TCTGCAAGCACCAACGAGAAGCCACAAATGTTCACATCACCGGAGTCACCTAGTGCAG,3610 fluorescence intensity (a.u.)
11,GCCCGTGCCAGGGCTGCTACCTCGGCACACTGGCCGGCACCGGAGTCACCTAGTGCAG,3350 fluorescence intensity (a.u.)
12,CAAACCACAGTGTTCCACGTCATCATCAATTGACAGCCGTCGGAGTCACCTAGTGCAG,37800 fluorescence intensity (a.u.)
13,GGAGGAGGAGGAGGAGGGAGATGGTGGCGAGCTGACTTGGCGGAGTCACCTAGTGCAG,4090 fluorescence intensity (a.u.)
14,TCAGCGGCAGCCCACCCGACTGGGCCGGTCATCGGCGCCACGGAGTCACCTAGTGCAG,3470 fluorescence intensity (a.u.)
15,AAGAAGAAGACGACGACGTGGCGAGCCAAGTAGCAGCAAACGGAGTCACCTAGTGCAG,3620 fluorescence intensity (a.u.)
16,GCCCATGTACGATGACGTGTACCCTATTGTCTTCTACTAGCGGAGTCACCTAGTGCAG,21600 fluorescence intensity (a.u.)
17,ATGGCTGTTGATTTTAATAGTGCAGGAGTGGTTTATAGCTCGGAGTCACCTAGTGCAG,4220 fluorescence intensity (a.u.)
18,GACACAAACAAAATCGAGAAGATGGCATACCTACCATACACGGAGTCACCTAGTGCAG,22800 fluorescence intensity (a.u.)
19,CTGTAGCAAATTAGAAGCAAAAGTGTTAGTTCAAATTGTGCGGAGTCACCTAGTGCAG,3320 fluorescence intensity (a.u.)
20,ATTTAATGTTGTCCTAGCTAGATCCATCCAAGGCTCCAAACGGAGTCACCTAGTGCAG,3590 fluorescence intensity (a.u.)
21,TTTGCATTGACTTGATATAGTATGTCACCATCACACTATCCGGAGTCACCTAGTGCAG,5460 fluorescence intensity (a.u.)
22,ATACAGTAAATATTTGCTAATGACGGATTAATTAGGCTTACGGAGTCACCTAGTGCAG,3790 fluorescence intensity (a.u.)
